In PubChem BioAssay (NCI):
This is part of a sample that, as a whole, favours compounds with a hit. Of some 79,000 tested, about 15% had one in any assay. Calls of active or inactive are those of the source. No stated cut-off is given here; in the data, active means growth inhibition above about 70%; inactive means the rest.

Test: NCI Yeast Anticancer Drug Screen. Data for the mlh1 rad18 strain (AID 175)
Details: S. cerevisiae mlh1 rad18 strain growth inhibition; at 5.0 µM (retest, dose inferred, filed as 0.5); stronger effect = higher value
In short: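 A repair-deficient yeast strain is exposed to test compound, and growth is scored relative to vehicle-treated controls.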

Structure (SMILES) | growth inhibition
COc1ccc2c(Cc3cc(Cl)ccc3O)cncc2c1O | 16% (inactive)
Cc1ccc(NNC2=NC(=S)NC(=O)C2)cc1 | 18% (inactive)
CC#CC(=O)Nc1ccccc1CC(c1c[nH]c2ccccc12)c1c[nH]c2ccccc12 | 35% (inactive)
COC(=O)c1c2oc3c(C(=O)OC)cccc3nc-2cc(N)c1=O | 3% (inactive)
CCCCCC(=O)NNc1ccccc1 | 22% (inactive)
CN(C)CCNc1ccc2nnn3c4ccc(O)cc4c(=O)c1c23 | 27% (inactive)
COc1ccc2c(c1)C(=O)C[C@@H]1[C@](C)(C#N)CCC[C@]21C | 7% (inactive)
CCC(=O)c1cc2ccccc2c2ccccc12 | -2% (inactive)
O=C1OCCCOC(=O)c2cc(ccc2O)OCC#CC#CCOc2ccc(O)c1c2 | 0% (inactive)
Nc1nc(Cl)cc(NCC2(CO)CC(CCCc3ccccc3)C2)n1 (stereo not given) | 23% (inactive)
NNC(=S)Nc1ccccc1 | -1% (inactive)
CCOC(=O)c1ccc(N=Cc2cc(Cl)cc(Cl)c2O)cc1 | 52% (inactive)
CC(C(=O)N1C(=O)N(C(=O)C(C)C(O)c2ccccc2)C(c2ccccc2)C1c1ccccc1)C(O)c1ccccc1 (stereo not given) | 23% (inactive)
CC(C)(C)CC(C)(C)N[P+](NC(C)(C)CC(C)(C)C)(NC(C)(C)CC(C)(C)C)NC(C)(C)CC(C)(C)C | 94% (active)
C/C(=N\NC(=S)N1CCCC1)c1cnccn1 | 80% (active)
N=C(N)c1ccc(OCCCCOc2ccc(N)cc2Cl)cc1 | 17% (inactive)
CCCCCC(CN(C)C)C(O)/C=C\c1ccccc1 (stereo not given) | 8% (inactive)
CC1(CO)CCCC2(C)C3=C(CCCC3)CCC12 (stereo not given) | -108% (inactive)
O=C(CCCl)Nc1cc2ccccc2oc1=O | -16% (inactive)
O=[N+]([O-])c1ccccc1N=Nc1c(O)[nH]c2cccc(C(F)(F)F)c12 | 84% (active)

Structure (SMILES) | growth inhibition
CCCCCCCCC1OC1CCCCCCCC(=O)OCC1CO1 (stereo not given) | 25% (inactive)
CCN(CC)CCNc1ccc(C)c2sc3c(OC)cccc3c(=O)c12 | -5% (inactive)
OC(CCN1CCOCC1)c1ccc(Sc2ccccc2)cc1 (stereo not given) | 62% (inactive)
[Cl-].[La+3].[O-]/N=C(\c1ccccc1)c1ccccn1.[O-]/N=C(\c1ccccc1)c1ccccn1.[O-]/N=C(\c1ccccc1)c1ccccn1 | 43% (inactive)
COc1ccc(NC(=O)CSC(N)=O)cc1 | 3% (inactive)
Fc1cccc(CSc2ncnc3c2ncn3C2CCCS2)c1 (stereo not given) | 3% (inactive)
CC/C(=C(\CC)c1ccc(OCCN2CCOCC2)cc1)c1ccc(OCCN2CCOCC2)cc1 | 30% (inactive)
O=[N+]([O-])c1c(Cl)ccc2nsnc12 | -50% (inactive)
COc1ccccc1NC(=O)/C(=C\N1C(=O)/C(=C/c2cc(OC)c(OC)c(OC)c2)SC1=S)C(C)=O | -39% (inactive)
O=CNC(CCCC(=O)O)Cc1cc2ccccc2c2ccccc12 (stereo not given) | -3% (inactive)
C=C1CC2(CCCC3(CC(=C)C(=O)O3)C2(C)C)OC1=O (stereo not given) | 12% (inactive)
CCOC(=O)Nc1cc(NC(C)/C(=N/O)c2ccccc2)c([N+](=O)[O-])c(N)n1 (stereo not given) | -5% (inactive)
O=C(N=Nc1cccc(Cl)c1)NNc1cccc(Cl)c1 | -6% (inactive)
Oc1ccc2c(ccc3ccccc32)c1 | -1% (inactive)
CCc1cccc(C(C)(C)C)c1NC(=S)/N=C/C(C(=O)c1ccccc1)=C(\O)c1ccccc1 | -4% (inactive)
NC(=S)N/N=C/c1cn(CCCl)c2ccccc12 | -32% (inactive)
COC1=Nc2ccccc2S(=O)(=O)C=C1 | 12% (inactive)
O=C1C2C3C=CC(C3)C2C(=NS(=O)(=O)c2ccccc2)C2C3C=CC(C3)C12 (stereo not given) | 28% (inactive)
NC(=Nc1ccccc1)c1ccc2c(c1)c1c(n2Cc2ccccc2)CCCC1 | -1% (inactive)
NN=C(CC(O)(C(F)(F)Cl)C(F)(F)Cl)CC(O)(C(F)(F)Cl)C(F)(F)Cl | 38% (inactive)

Same assay, conditions: S. cerevisiae mlh1 rad18 strain growth inhibition; at 50.0 µM (retest, dose inferred, filed as 5.0); stronger effect = higher value

Structure (SMILES) | growth inhibition
COc1ccc2c(Cc3cc(Cl)ccc3O)cncc2c1O | 62% (inactive)
Cc1ccc(NNC2=NC(=S)NC(=O)C2)cc1 | 97% (active)
CC#CC(=O)Nc1ccccc1CC(c1c[nH]c2ccccc12)c1c[nH]c2ccccc12 | 35% (inactive)
COC(=O)c1c2oc3c(C(=O)OC)cccc3nc-2cc(N)c1=O | 44% (inactive)
CCCCCC(=O)NNc1ccccc1 | 93% (active)
CN(C)CCNc1ccc2nnn3c4ccc(O)cc4c(=O)c1c23 | 15% (inactive)
COc1ccc2c(c1)C(=O)C[C@@H]1[C@](C)(C#N)CCC[C@]21C | 13% (inactive)
CCC(=O)c1cc2ccccc2c2ccccc12 | 61% (inactive)
O=C1OCCCOC(=O)c2cc(ccc2O)OCC#CC#CCOc2ccc(O)c1c2 | -4% (inactive)
Nc1nc(Cl)cc(NCC2(CO)CC(CCCc3ccccc3)C2)n1 (stereo not given) | 22% (inactive)
NNC(=S)Nc1ccccc1 | 10% (inactive)
CCOC(=O)c1ccc(N=Cc2cc(Cl)cc(Cl)c2O)cc1 | 100% (active)
CC(C(=O)N1C(=O)N(C(=O)C(C)C(O)c2ccccc2)C(c2ccccc2)C1c1ccccc1)C(O)c1ccccc1 (stereo not given) | 91% (active)
CC(C)(C)CC(C)(C)N[P+](NC(C)(C)CC(C)(C)C)(NC(C)(C)CC(C)(C)C)NC(C)(C)CC(C)(C)C | 98% (active)
C/C(=N\NC(=S)N1CCCC1)c1cnccn1 | 98% (active)
N=C(N)c1ccc(OCCCCOc2ccc(N)cc2Cl)cc1 | 98% (active)
CCCCCC(CN(C)C)C(O)/C=C\c1ccccc1 (stereo not given) | -9% (inactive)
CC1(CO)CCCC2(C)C3=C(CCCC3)CCC12 (stereo not given) | 95% (active)
O=C(CCCl)Nc1cc2ccccc2oc1=O | 19% (inactive)
O=[N+]([O-])c1ccccc1N=Nc1c(O)[nH]c2cccc(C(F)(F)F)c12 | 97% (active)

Structure (SMILES) | growth inhibition
CCCCCCCCC1OC1CCCCCCCC(=O)OCC1CO1 (stereo not given) | -14% (inactive)
CCN(CC)CCNc1ccc(C)c2sc3c(OC)cccc3c(=O)c12 | 36% (inactive)
OC(CCN1CCOCC1)c1ccc(Sc2ccccc2)cc1 (stereo not given) | 58% (inactive)
[Cl-].[La+3].[O-]/N=C(\c1ccccc1)c1ccccn1.[O-]/N=C(\c1ccccc1)c1ccccn1.[O-]/N=C(\c1ccccc1)c1ccccn1 | 68% (inactive)
COc1ccc(NC(=O)CSC(N)=O)cc1 | 12% (inactive)
Fc1cccc(CSc2ncnc3c2ncn3C2CCCS2)c1 (stereo not given) | 88% (active)
CC/C(=C(\CC)c1ccc(OCCN2CCOCC2)cc1)c1ccc(OCCN2CCOCC2)cc1 | 72% (active)
O=[N+]([O-])c1c(Cl)ccc2nsnc12 | 97% (active)
COc1ccccc1NC(=O)/C(=C\N1C(=O)/C(=C/c2cc(OC)c(OC)c(OC)c2)SC1=S)C(C)=O | 25% (inactive)
O=CNC(CCCC(=O)O)Cc1cc2ccccc2c2ccccc12 (stereo not given) | 9% (inactive)
C=C1CC2(CCCC3(CC(=C)C(=O)O3)C2(C)C)OC1=O (stereo not given) | 97% (active)
CCOC(=O)Nc1cc(NC(C)/C(=N/O)c2ccccc2)c([N+](=O)[O-])c(N)n1 (stereo not given) | 82% (active)
O=C(N=Nc1cccc(Cl)c1)NNc1cccc(Cl)c1 | 98% (active)
Oc1ccc2c(ccc3ccccc32)c1 | 99% (active)
CCc1cccc(C(C)(C)C)c1NC(=S)/N=C/C(C(=O)c1ccccc1)=C(\O)c1ccccc1 | 65% (inactive)
NC(=S)N/N=C/c1cn(CCCl)c2ccccc12 | 35% (inactive)
COC1=Nc2ccccc2S(=O)(=O)C=C1 | 94% (active)
O=C1C2C3C=CC(C3)C2C(=NS(=O)(=O)c2ccccc2)C2C3C=CC(C3)C12 (stereo not given) | 12% (inactive)
NC(=Nc1ccccc1)c1ccc2c(c1)c1c(n2Cc2ccccc2)CCCC1 | 99% (active)
NN=C(CC(O)(C(F)(F)Cl)C(F)(F)Cl)CC(O)(C(F)(F)Cl)C(F)(F)Cl | 99% (active)
